In the library only some 18% were active in any assay of this set; here they are far more common.
TDP1 inh – inhibitors of human tyrosyl-DNA phosphodiesterase TDP1 | recombinant TDP1, AlphaScreen DNA substrate cleavage | Potency, µM (titrated, usually from 130 µM), actives largely listed as inhibitors | Q9NUW8 | AID 485290 | 350,000 compounds, 0.28% hits; further: nearly all actives have a fitted effect of over 40% in size
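Enzyme-compound mixtures sat 15 min at room temperature, followed by a 5 min reaction with 15 nM final substrate and 10 min with AlphaScreen beads. Recombinant human Tdp1 was used at 1 nM final.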
PLK1 PBD block – inhibitors of human PLK1 polo-box domain binding; Potency, µM, usual class: inhibitors; Plk1 PBD binding of FITC phosphopeptide, fluorescence polarization; AID 720504; P53350; 360,000 compounds, 2.8% hits; further: series mostly up to about 57 µM; nearly all actives have a fitted effect of over 65% in size
Target sequence (P53350 whole entry, looked up, the tested form may be a part): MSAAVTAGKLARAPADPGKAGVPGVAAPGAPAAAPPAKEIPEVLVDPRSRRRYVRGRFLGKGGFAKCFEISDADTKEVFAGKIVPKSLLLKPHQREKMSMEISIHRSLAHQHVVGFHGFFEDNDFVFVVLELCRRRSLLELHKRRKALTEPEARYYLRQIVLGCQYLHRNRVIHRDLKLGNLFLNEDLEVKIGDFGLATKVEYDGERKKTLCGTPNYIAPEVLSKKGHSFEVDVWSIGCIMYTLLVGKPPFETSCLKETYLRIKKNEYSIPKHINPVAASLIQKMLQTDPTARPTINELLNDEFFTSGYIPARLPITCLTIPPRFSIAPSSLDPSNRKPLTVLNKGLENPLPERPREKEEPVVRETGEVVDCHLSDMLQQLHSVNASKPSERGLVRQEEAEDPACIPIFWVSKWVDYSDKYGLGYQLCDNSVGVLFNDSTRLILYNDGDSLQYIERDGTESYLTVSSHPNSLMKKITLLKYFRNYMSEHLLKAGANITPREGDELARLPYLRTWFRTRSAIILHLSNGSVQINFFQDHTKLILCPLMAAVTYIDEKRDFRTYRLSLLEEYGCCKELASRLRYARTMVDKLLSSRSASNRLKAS
TDP1 cell CPT – growth inhibition of DT40 Tdp1-/-;hTDP1 cells with camptothecin (screen for TDP1 inhibitors); chicken DT40 Tdp1-/-;hTDP1 cells + 20 nM CPT, ATP luminescence, 48 h; Potency, µM (highest dose often 46.2 µM), hits mostly inhibitors; 420,000 compounds, 12% hits; further: nearly all actives have a fitted effect of over 55% in size
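Chicken DT40 Tdp1-/- cells stably complemented with human TDP1 were seeded at 400 cells/well in medium containing 20 nM camptothecin, exposed to pin-transferred compounds, and grown at 37 °C for at least 48 hr. Viability was read as ATP luminescence.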
VDR inhibitor – blocks the human vitamin D receptor; VDR-SRC2-3 peptide fluorescence polarization, 2 h; AID 504847; P11473; 400,000 compounds, 0.93% hits; Potency, µM, actives largely listed as inhibitors
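Signal is fluorescence polarization, reporting how far test compounds block the interaction of VDR with the SRC2-3 coregulator peptide after a 2 h room-temperature incubation.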
TDP1 cell noCPT – qHTS for Inhibitors of human tyrosyl-DNA phosphodiesterase 1 (TDP1): qHTS in cells in absence of CPT | Potency, µM (doses to about 46.2 µM), most hits filed as inhibitors | DT40 Tdp1-/- hTDP1 cells, no CPT, ATP luminescence, 48 h | 420,000 compounds, 15% hits | AID 686978, 2013; further: nearly all actives have a fitted effect of over 55% in size
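Chicken DT40 Tdp1-/- cells complemented with human TDP1, screened without camptothecin (DMSO vehicle only), 400 cells/well. Compounds pin-transferred, cells incubated at 37 °C for at least 48 hr. Growth read as ATP-dependent luminescence (CellTiter-Glo, 30 min at RT).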
GCN5L2 inh – inhibitors of human GCN5L2 histone acetyltransferase | GCN5L2 HAT assay, ThioGlo1 CoA-SH fluorescence | Potency, µM (doses to about 58.9 µM), actives largely listed as inhibitors | 390,000 compounds, 0.21% hits | AID 504327
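ThioGlo1-coupled HAT assay: 20nM GCN5L2, 70uM acetyl-CoA, 75uM H3(1-25) peptide, pH 7.5. Fluorescence read at 340/540nm at start and after 20 min at room temperature.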
A number is an active result; . = inactive; ? = inconclusive; / = not tested or not shown; [ ] = another dose, or the depositor's remark. The call rests on the fitted dose curve; in most records, active means well fitted curve in the direction sought with a large enough effect; inconclusive means small, poorly fitted or top-dose-only effect, or another doubt; inactive means no such curve, though single readings can be large; an effect the other way counts as inactive or inconclusive.

SMILES | TDP1 inh | PLK1 PBD block | TDP1 cell CPT | VDR inhibitor | TDP1 cell noCPT | GCN5L2 inh
CN1CCN(c2ccccc2NC(=O)c2ccc(-c3ccc(Cl)cc3Cl)o2)CC1 | . | . | 21µM | . | 23µM | ?
N=c1n(CCO)c2ccccc2n1CCN1CCCCC1 | . | . | . | . | . | .
NC(=O)[C@@H]1CCCN1 | . | / | / | . | / | .
c1ccc2c(c1)Nc1cc3ccccc3cc1S2 | . | . | . | . | . | .
COCCNc1nc(-c2ccc(C(=O)N(C)C)cc2)nc2ccccc12 | / | / | . | . | . | .
CCCn1c(SCC(=O)NC2CCCCC2)nnc1C1CC1 | . | . | . | . | . | .
N#C/C(=C\c1ccc(Cl)cc1Cl)c1nc(-c2cccc(Cl)c2)cs1 | .[2.28 µM] | / | . | . | . | .
COc1ccc(OCC(=O)Nc2ccc3c(c2)nc(CCN2CCN(c4ccccn4)CC2)n3C)cc1 | / | . | 18.4µM | / | ? | /
COc1cccc(N2CCN(C(=O)/C=C/c3ccco3)CC2)c1 | . | . | . | . | . | .
O=C(NCc1ccc(Cl)cc1)C(=O)c1c[nH]c2ccccc12 | . | . | ? | . | . | .
Cc1ccc(S(=O)(=O)Nc2cc(C)c(O)c(Sc3n[nH]c(C)n3)c2)cc1 | . | . | 18.4µM | . | ? | .
O=C(O)/C=C\C(=O)Nc1cccc(C(=O)Nc2cccc(O)c2)c1 | . | 24µM | . | . | . | .
COc1ccc(C2Sc3ccccc3N(CCN(C)C)C(=O)[C@@H]2OC(C)=O)cc1 (stereo partly drawn) | . | / | ? | / | ? | /
CN(C)C(=O)c1ccc(NC(=O)c2cccc(S(=O)(=O)N3CCCc4ccccc43)c2)cc1 | / | . | 23.1µM | . | 16.4µM | .
CCS(=O)(=O)N1CCc2cc(C(=O)Nc3cc(Cl)ccc3C)ccc21 | . | / | 29µM | . | 23µM | .
CN=C1S/C(=C\c2ccc(N3CCCC3)c(F)c2)C(=O)N1C | . | . | ? | . | ? | .
CCN(CC(=O)Nc1c(F)cccc1F)C(=O)Cn1c(=O)cnc2ccccc21 | . | . | . | . | . | .
Cc1nnc(NC(=O)c2ccc(Br)o2)s1 | / | . | . | . | . | .
COc1ccc2ccccc2c1CN1CCCC(n2cc(C(=O)N3CCCC3)nn2)C1 (stereo not drawn) | / | / | . | / | . | /
COc1ncc2nc(-c3ccc(Cl)cc3)c(=O)n(CCC#N)c2n1 | / | / | . | . | . | .
CN(CC(=O)Nc1ccc(Cl)c(C(F)(F)F)c1)C(=O)c1ccccc1SCC(=O)N1CCCC1 | / | . | 18.4µM | . | ? | /
O=C(NCC1CCCCC1)C1(CC2CC(c3cccc(Br)c3)=NO2)CCNCC1 (stereo not drawn) | / | . | 16.4µM | . | 16.4µM | .
C=C1C=C(C(F)F)n2ncc(C(=O)NCc3ccc(OC)cc3)c2N1 | / | / | 11µM | / | ? | /
CCOC1=C2[C@@H](CN(S(=O)(=O)c3ccc(C)cc3)[C@H]2c2cccc3ccccc23)[C@H]2C(=O)N(C3CCCCC3)C(=O)[C@H]2C1 | / | . | 13µM | / | 10µM | /
CC1=CC(C)(C)n2c(O)c(C3=NC(=S)NC3=O)c3cc(OC(=O)c4cccc5ccccc45)cc1c32 | . | . | ? | . | 23µM | .
SMILES | TDP1 inh | PLK1 PBD block | TDP1 cell CPT | VDR inhibitor | TDP1 cell noCPT | GCN5L2 inh
Cc1ccc(S(=O)(=O)N2CCC(=O)N(C(COCc3ccccc3)Cc3ccccc3)CC2)cc1 (stereo not drawn) | . | . | ? | . | 12µM | .
COc1ccc(-c2nc3sc(CCNC(=O)C(=O)Nc4ccc(C)c(F)c4)c(C)n3n2)cc1 | . | / | . | . | . | .
COc1ccccc1Nc1nc(-c2ccccc2Cl)c2cc(Br)ccc2n1 | .[12.3 µM] | / | 3.66µM | . | 2.31µM | .
COC(=O)CC(=O)CSc1nc2cc(C(=O)NC(C)C)ccc2c(=O)n1CCc1ccccc1 | . | / | ? | . | 23µM | .
CCN(CC)c1ccc(CNCc2cccs2)cc1 | . | . | 16µM | . | 21µM | .
COc1cc(C=NNC(=O)c2ccccc2-n2cccc2)ccc1O | . | . | 25.9µM | . | ? | .
CCOC(=O)CN[C@H]1CCC2C3CC=C4C[C@@H](O)CC[C@]4(C)C3CC[C@@]21C (stereo partly drawn) | . | . | ? | . | ? | .
O=C1Nc2ccc(S(=O)(=O)N3CCCC3)c3ccc(S(=O)(=O)N4CCCC4)c1c23 | . | . | 8.2µM | . | ? | .
CC1CCC(C(=O)NC(C(=O)OCC(=O)c2ccc(Br)cc2)C(C)C)CC1 (stereo not drawn) | / | / | ? | . | 20.6µM | .
C[C@H]1C(c2ccc(F)cc2)=NN(c2ccccc2)[C@@H]1CO | . | . | 18µM | . | . | ?
NC(=O)[C@H]1CC2(CC(c3cccc(NC(=O)CC(c4ccccc4)c4ccccc4)c3)=NO2)CN1C(=O)C(c1ccccc1)c1ccccc1 (stereo partly drawn) | . | . | 18µM | . | ? | .
COc1ccc(C(=O)c2[nH]c(N)c(C(=O)NCCc3c[nH]c4ccccc34)c2-c2ccc(Br)cc2)cc1 | / | . | ? | / | 20.6µM | /
O=C(CSc1nc2ccccc2c2nc(-c3ccccc3)nn12)Nc1ccc(F)cc1 | . | / | ? | . | 14.6µM | .
COc1ccc(C(O)c2ncc(-c3ccccc3OC)[nH]2)cc1F (stereo not drawn) | / | . | . | / | . | /
CCCOC(=O)CSc1ncnc2sc3c(c12)CCC(C)C3 (stereo not drawn) | / | / | . | . | . | .
O=C1NC[C@@H](CCCCN2C[C@H](Cc3ccc(O)cc3)N(CCC3CCCCC3)C(=O)C2=O)N(CC2CCCCC2)C1=O | / | . | . | / | . | /
CSCCC(NC(=O)c1ccc(Cl)cc1Cl)C(=O)NCC(c1cccs1)N(C)C (stereo not drawn) | / | . | . | . | . | /
O=C(CN(Cc1ccco1)C(=O)CNS(=O)(=O)c1ccc(Cl)cc1)NCc1ccc(F)cc1 | / | 27µM | ? | . | ? | /
Cc1nc(NC2CCCCC2)c2nnn(Cc3ccccc3Cl)c2n1 | / | . | ? | ? | ? | .
O=C(Nc1ccc(F)cc1)N(Cc1ccco1)Cc1cc2cc3c(cc2[nH]c1=O)OCO3 | . | . | ? | . | 23.1µM | .
O=C(COc1ccccc1C(=O)Nc1ccccc1)Nc1ccc(-c2ccccc2)cc1 | / | / | ? | / | 11µM | /
CCOc1ccc(/C=N/NC(=O)c2cc3c(OC)cccc3[nH]2)cc1 | / | . | 18.4µM | ? | 23.1µM | .
CCN(CC(=O)Nc1c(F)cccc1F)C(=O)c1cccn1C | / | . | . | / | . | /

High-throughput results from PubChem.
